Compounds without any hit were thinned out: in the full panel of roughly 83,000, 20% have a hit.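 Negative percent growth values reflect cell death: -40 means 40% of the cells present at the start died, and -100 means all died.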 The source made the active and inactive calls. How the source made its calls: active means growth percent below 10; inactive means the rest.
Legend:
Assay in all cases: NCI-60 one-dose screen, 48 h (100 = growth as untreated, 0 = no growth, -100 = all killed)
Details in all cases: 10 µM unless noted
[1] = tested on: SK-MEL-2 melanoma
[2] = tested on: EKVX NSCLC
[3] = tested on: SN12C renal
[4] = tested on: UO-31 renal
[5] = tested on: TK-10 renal
[6] = tested on: ACHN renal
[7] = tested on: CAKI-1 renal
[8] = tested on: A498 renal
[9] = tested on: CCRF-CEM leukemia
[10] = tested on: MOLT-4 leukemia

Measured: growth

CCCc1cc(=O)n2c(C(=O)Nc3cccc(C(=O)OCC)c3)c(C(=O)Nc3ccc(F)cc3)sc2n1
inactive: [1] 63.4% [30 µM] | [2] 92.8% [30 µM] | [3] 28.8% [30 µM] | [4] 15.7% [30 µM] | [5] 45% [30 µM] | [6] 38.9% [30 µM] | [7] 17.3% [30 µM] | [9] 40.9% [30 µM] | [10] 127% [30 µM]
active: [8] 8.74% [30 µM]

O=C1Nc2cc(-c3ccc(O)cc3)ccc2/C1=C/c1ccc[nH]1
active: [1] 2.16% | [4] -3.39% | [6] 4.81% | [7] 2.43% | [8] -3.08% | [9] 6%
inactive: [2] 12% | [3] 13.6% | [5] 17.7%

COC(=O)c1ccc2oc(NC(=O)c3ccc(Nc4ccc([N+](=O)[O-])cc4C)c([N+](=O)[O-])c3)nc2c1
inactive: [1] 101% | [2] 79.9% | [3] 97.2% | [4] 90.7% | [5] 100% | [6] 104% | [7] 89.5% | [8] 108% | [9] 107%

C=CC(=O)Nc1cccc(-c2nc(SC)nc(NCc3ccccc3)c2C#N)c1
active: [8] -1.24%
inactive: [1] 60.8% | [2] 44% | [3] 42.1% | [4] 31.1% | [5] 69.1% | [6] 50.6% | [7] 40.5% | [9] 60.3%

COc1ccc(NC2=C(Sc3nc(C)cc(C)n3)C(=O)N(Cc3ccccc3)C2=O)cc1Cl
inactive: [1] 96.5% [30 µM] | [2] 84.5% [30 µM] | [3] 91.8% [30 µM] | [4] 84.2% [30 µM] | [5] 111% [30 µM] | [6] 103% [30 µM] | [7] 95.7% [30 µM] | [8] 80.4% [30 µM] | [9] 54.6% [30 µM]

CC(=O)c1nc2ccccc2n1CC(=O)c1cccc(Cl)c1
active: [7] 5.79% | [9] 5.08%
inactive: [1] 61.9% | [2] 17.1% | [3] 31.9% | [4] 28.3% | [5] 34.3% | [6] 51.3% | [8] 88.5%

O=C(C(=O)c1ccc2c(c1)OCO2)c1ccc2c(c1)OCO2
inactive: [1] 112% | [2] 124% | [3] 107% | [4] 100% | [5] 105% | [6] 111% | [7] 107% | [8] 98.1%

COc1ccc(C2CC(c3ccc4ccccc4c3)=NN2/C=C2\SC(=S)N(NC(=O)Cc3ccccc3Nc3c(Cl)cccc3Cl)C2=O)cc1 (stereo not given)
active: [8] -0.474% | [9] 6.24%
inactive: [1] 38.8% | [2] 40.2% | [3] 31.7% | [4] 11.8% | [5] 48.7% | [6] 47.4% | [7] 31.5%

O=C1/C(=C/c2ccccc2)SC(=S)N1CCc1ccc(O)cc1
inactive: [1] 101% | [2] 91.9% | [3] 91.3% | [4] 65% | [5] 99.9% | [6] 93.9% | [7] 73.3% | [8] 92.1% | [9] 74.2% | [10] 88.6%

CCc1nnc(CNc2ccc(Cl)cc2)o1
inactive: [1] 90.6% | [2] 91.3% | [3] 95.8% | [4] 73.7% | [5] 114% | [6] 86.8% | [7] 89.9% | [8] 106% | [9] 114%

Oc1ccccc1-c1nnc(CNc2ccc(Cl)cc2)o1
inactive: [1] 30.1% | [2] 38.9% | [3] 40.6% | [4] 19% | [5] 44.7% | [6] 12.7% | [7] 17% | [8] 77.9% | [9] 11.8%

COc1ccc(CCNc2nc3c(c(=O)n(Cc4ccc(Br)cc4)c(=O)n3C)n2C)cc1OC
inactive: [1] 93% | [2] 83.7% | [3] 91.1% | [4] 70.6% | [5] 111% | [6] 89.7% | [7] 85.6% | [8] 92.6% | [9] 99.7% | [10] 88.2%

CNc1ccc(-c2cc(=O)oc3ccc(Cl)cc23)cc1
inactive: [1] 33.7% | [2] 40.1% | [3] 29.9% | [4] 47.7% | [5] 50% | [6] 37% | [7] 34.4% | [9] 14.4% | [10] 11.3%
active: [8] -3.47%

COc1ccc(-c2nc3ccc(-c4nc5ccc(N6CCN(C)CC6)cc5[nH]4)cc3[nH]2)cc1OC
inactive: [1] 45% | [2] 85.4% | [3] 71.1% | [4] 99.4% | [5] 84.3% | [6] 100% | [7] 71.9% | [8] 76.6% | [9] 51.7% | [10] 61.1%

Cn1c(NCCc2ccc(O)c(O)c2)nc2c1c(=O)n(Cc1ccc(Br)cc1)c(=O)n2C
inactive: [1] 89.8% | [2] 79.9% | [3] 72.7% | [4] 30% | [5] 68.8% | [6] 32.9% | [7] 74.7% | [8] 106% | [9] 23% | [10] 29.3%

CSc1nc(NCCN2CCOCC2)c(C#N)c(-c2cccc([N+](=O)[O-])c2)n1
inactive: [1] 109% | [2] 87.3% | [3] 95.7% | [4] 82.5% | [5] 135% | [6] 93.7% | [7] 86.4% | [8] 55.7% | [9] 102% | [10] 98%

CCOC(=O)n1cc(-c2nonc2-c2cn(C)c3ncccc23)c2cc(F)ccc21
inactive: [1] 92.8% | [2] 67.3% | [3] 79.8% | [4] 57.5% | [5] 80.8% | [6] 74.9% | [7] 54.8% | [8] 94.8% | [9] 85% | [10] 66.7%

Cn1c(=O)c2c(nc3n(-c4ccc(Cl)cc4Cl)c(Sc4nc(-c5ccccc5)c(C#N)c(=O)[nH]4)cn23)n(C)c1=O
inactive: [1] 99% | [2] 59.5% | [3] 33% | [6] 14.2% | [7] 59.4% | [8] 33.5% | [9] 47.7% | [10] 75.8%
active: [4] -1.67% | [5] 5.58%

Cn1cc(C(=O)c2nc(-c3c[nH]c4ccc(F)cc34)no2)c2cc(F)ccc21
inactive: [1] 98.1% | [2] 89.8% | [3] 95.1% | [4] 69.5% | [5] 113% | [6] 96.1% | [7] 82.5% | [8] 112% | [9] 91.7% | [10] 95.2%

O=C1OC(c2ccccc2)C(O)=C1c1ccccc1 (stereo not given)
inactive: [1] 117% | [2] 104% | [3] 98.9% | [4] 79.7% | [5] 110% | [6] 103% | [7] 95% | [8] 100% | [9] 89.7% | [10] 90.1%

O=S(=O)(Nc1ccc(NS(=O)(=O)c2ccccc2)c(Cl)c1)c1ccccc1
inactive: [1] 91.6% | [2] 106% | [3] 102% | [4] 88.7% | [5] 100% | [6] 105% | [7] 92.4% | [8] 113% | [9] 92% | [10] 79%

CC(C)C1=C[C@@]23CC[C@@H]4[C@](C)(CCC[C@@]4(C)C(=O)N4CCCNCC4)[C@H]2C[C@@H]1[C@H]1C(=O)CCC(=O)[C@H]13
inactive: [1] 103% | [2] 95.2% | [3] 102% | [4] 79.2% | [5] 104% | [6] 92.1% | [7] 81.1% | [8] 97% | [9] 101% | [10] 96.5%

CC1CCNC(C)C1 (stereo not given)
inactive: [1] 112% | [2] 107% | [3] 103% | [4] 93.2% | [5] 109% | [6] 106% | [7] 101% | [8] 106% | [9] 94.4% | [10] 116%

FC(F)(F)c1ccc(-c2cn3nc(-c4c[nH]c5ccc(Br)cc45)sc3n2)cc1
inactive: [1] 97.8% | [2] 68.9% | [3] 93.9% | [4] 68.8% | [5] 112% | [6] 88.6% | [7] 61.4% | [8] 113% | [9] 95% | [10] 87.6%

N#C/C(=C\c1ccc(-c2ccc(Cl)c(Cl)c2)o1)c1nc(-c2ccco2)cs1
inactive: [1] 108% | [2] 52.4% | [3] 98.6% | [4] 69.2% | [6] 94% | [7] 81.3% | [8] 94.2% | [9] 94.1% | [10] 104%
active: [5] -7.19%

CCOc1cc2ncc(C#N)c(Nc3ccc(OCc4cccc(F)c4)c(Cl)c3)c2cc1NC(=O)CC1CCSS1 (stereo not given)
active: [9] 9.64% | [10] -25.2%
inactive: [1] 25.9% | [2] 27.3% | [3] 46% | [4] 39.3% | [5] 38.6% | [6] 59.7% | [7] 43% | [8] 64%

Cc1ccc(NC(=O)/C=C/c2ccccc2)c(C(N)=O)c1
active: [7] 6.55% | [9] 7.23%
inactive: [1] 67% | [2] 64.1% | [3] 53.1% | [4] 46.7% | [5] 92.9% | [6] 57.7% | [8] 53.8% | [10] 30.7%

— PubChem BioAssay (NCI)
